From PubChem BioAssay
hgDAF12 agonist – agonists of H. glycines DAF-12 nuclear receptor; HEK293 GAL4-hgDAF12 UAS-luciferase reporter, agonist luminescence; normalized to butyrate control; activation, % at 6.8 µM; 1.8% of 370,000 active;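 active = activation above a cutoff set at the mean of all screened compounds plus 3 SD, cut at about 10% in these data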;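 note: 0% = DMSO wells and 100% = sodium butyrate wells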
DAX1 inh-1 – inhibitors of human orphan nuclear receptor DAX1 (NR0B1) | P51843 | HEK293 Gal4-DAX1 luciferase reporter, luminescence | inhibition, % at 6.75 µM | 0.99% of 340,000 active;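 active = inhibition above the mean over all tested compounds plus 3 SD, cut at about 4.2% in these data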;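 note: 0% = DAX1-transfected cells with DMSO and 100% = empty-vector control cells with DMSO; inhibition shows as a rise in luminescence from relieved DAX1 repression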
DAX1 inh-2 – inhibitors of DAX1 repression of SF-1 activated StAR promoter | 1.1% of 370,000 active | inhibition, % at 6.8 µM | HEK293T StAR-luciferase reporter, SF-1/DAX-1 repression relief;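 active = inhibition above the mean over all tested compounds plus 3 SD, cut at about 3.6% in these data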;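 note: 0% = DAX-1 cells with DMSO and 100% = cells lacking DAX-1 with DMSO; higher inhibition means more luminescence from relief of DAX-1 repression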
hcDAF12 agonist – activators of H. contortus DAF-12 nuclear receptor | activation, % at 6.8 µM | 1.4% of 370,000 active | AID 652067 | HEK293 hcDAF-12 lit1-tk-luc reporter, luminescence; 0% DMSO, 100% Δ7-dafachronic acid;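 active = activation above the mean of all tested compounds plus 3 SD, cut at about 5.5% in these data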;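 note: 100% = response to 3 µM Δ7-dafachronic acid high control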
AHR act – activates the human aryl hydrocarbon receptor | 2.5% of 320,000 active | AID 2796 | P35869 | AHR-responsive luciferase reporter cells, luminescence | activation, % at 5 µM; in the data active = activation above about 47%;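 note: 0% = vehicle wells and 100% = reference agonist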
ssDAF-12 act – activators of S. stercoralis DAF-12 nuclear receptor | 1% of 370,000 active | HEK293 ssDAF-12/GRIP1 lit1-tk-luc reporter, luminescence; % of 3 µM dafachronic acid response | activation, % at 6.8 µM;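 active = activation above the mean over all tested compounds plus 3 SD, cut at about 0.9% in these data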;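 note: 0% = DMSO-only wells and 100% = 3 µM delta7-dafachronic acid wells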
AHR act cf – human AHR activation, confirmation; 87% of 2,300 active; AID 2845; human cells, AHR-responsive luciferase reporter, luminescence; activation, % at 9 µM; shares compounds with AHR act; in the data active = activation above about 49%;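 note: HepG2 hepatoma cells carrying a DRE-driven firefly luciferase reporter; 0% = vehicle wells and 100% = reference agonist wells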
PXR counter – activates human PXR in AHR activator counter-screen; shares compounds with AHR act; cell-based PXR reporter, luciferase luminescence; activation, % at 11.6 µM; 88% of 2,300 active; in the data active = activation above about 11%;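 note: human hepatoma DPX-2 cells expressing full-length human PXR; 0% = DMSO and 100% = reference agonist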
Starred values were filed as active, the others as inactive; / = no result given. In the library only some 5.7% were active in any assay of this set; here they are far more common.

SMILES	hgDAF12 agonist	DAX1 inh-1	DAX1 inh-2	hcDAF12 agonist	AHR act	ssDAF-12 act	AHR act cf	PXR counter
C/C(=N\NC(=O)c1c[nH]c2ccccc12)c1ccc(C)o1	6	2	2	5.7*	82*	2.7*	119*	17*
Cc1ccc(C)c(C(=O)CN2C(=O)NC3(CCC(C)CC3)C2=O)c1 (stereo unspecified)	-1	0	0	-1	3	-1	/	/
Cc1nc2ccc(Br)cc2c2c1CC(CBr)O2 (stereo unspecified)	-1	-1	0	1	6	0	/	/
Cc1ccccc1-c1ccc2c(c1)[C@@H]1C[C@H](N(C)S(=O)(=O)c3ccc(Cl)cc3)[C@H]([C@H](C)O)CN1CC2	1	/	1	1	/	-1	/	/
COc1cc(F)ccc1CN1CCC(n2nccc2NC(=O)C2CCOC2)CC1 (stereo unspecified)	0	0	0	-1	-2	-1	/	/
O=C(CSc1nnnn1Cc1ccccc1)Nc1ccc2c(c1)OCO2	0	0	-1	-1	102*	-1	85*	94*
CC12CCC(=O)N1C(C(=O)Nc1nc3ccc(S(C)(=O)=O)cc3s1)CS2 (stereo unspecified)	3	1	-1	-1	2	-1	/	/
CC(=O)Nc1ccc(NC(=O)c2cc(=O)c3cc(C)c(C)cc3o2)cc1	4	0	0	-2	2	-1	/	/
Cc1nc2ccc(Oc3ccccc3)cc2s1	2	3	0	2	-4	-1	/	/
COc1ccc(C(=O)NC(=S)Nc2cc(C)ccn2)cc1[N+](=O)[O-]	1	2	-1	1	82*	-2	109*	13*
COc1ccc(NCC(=O)Nc2ccc(Br)cc2F)c(OC)c1	-2	-2	0	0	4	-2	/	/
O=C(NCCc1ccc(Cl)cc1)C1CCC(CNc2c(N3CCCCC3)c(=O)c2=O)CC1 (stereo unspecified)	0	0	0	1	2	-1	/	/
O=C(O)COCC(=O)Nc1ccccc1-c1ccccc1	1	0	0	1	1	0	/	/
C=CCNc1nc2ccccc2c(=O)[nH]1	0	1	0	2	94*	-1	8	9
Cc1cc(C)n2ncc(-c3cccc(Br)c3)c2n1	3	3	0	0	88*	-1	120*	24*
CCOC(=O)C1CCN(C(=O)C(C)(C)NC(=O)Nc2ccc(Cl)cc2Cl)CC1	-3	/	/	-1	/	-1	/	/
COc1ccc2nc(NC(=O)C3CC(=O)N(c4ccccc4)C3)sc2c1 (stereo unspecified)	2	0	0	-1	5	-1	/	/
Cc1ccc(-c2nc(CNC(=O)c3cc(C)on3)cs2)cc1	0	0	-3	-2	10	-1	/	/
Cc1c(/C=N/NC(N)=O)c2ccccn2c1C(=O)c1ccc(F)cc1	-2	-1	-1	0	90*	-1	26	77*
NC(=O)c1nsc(C(=O)N(c2ccc3c(c2)OCO3)C(C(=O)NCC2CCCO2)c2ccc(F)cc2)c1N (stereo unspecified)	-3	-2	0	-1	4	-1	/	/
CCCn1c(=O)c(C(=O)NCCc2ccccc2)c(O)c2ccccc21	0	0	1	1	2	-1	/	/
CC(=O)C1=C(O)C(=O)N(c2nccs2)C1c1ccc(Br)cc1 (stereo unspecified)	2	1	1	2	171*	0	43	9
COCCNC(=S)N/N=C/c1ccc(-c2ccc([N+](=O)[O-])cc2)o1	2	-1	-2	2	128*	1	89*	11*
Cc1cc(N/N=C/c2ccccc2O)nc(-c2ccccc2O)n1	1	-1	0	2	119*	1	40	9
Cc1ccc(-c2nc3cc(NC(=O)C(C)C)ccc3o2)cc1C	-3	3	1	1	-15	-1	/	/
SMILES	hgDAF12 agonist	DAX1 inh-1	DAX1 inh-2	hcDAF12 agonist	AHR act	ssDAF-12 act	AHR act cf	PXR counter
COc1cccc(/C=C/c2ccc3cccc(O)c3n2)c1OC	10	2	1	5	81*	0	65*	13*
COC(=O)N/N=C/c1cn(Cc2ccccc2Cl)c2ccccc12	-2	-1	-1	-4	83*	-1	64*	70*
COc1ccc(Nc2nc(-c3sc(N)nc3C)cs2)cc1	8	1	0	2	46	0	/	/
CCn1c(C)cc(/C=C2/NC(=O)N(Cc3ccccc3F)C2=O)c1C	-1	-1	0	-1	84*	-1	59*	162*
COc1ccc(C(=O)O/N=C(\N)c2ccccn2)cc1	-6	-3	0	-2	-5	-2	/	/
Cc1ccc2nsnc2c1NC(=S)NC(=O)c1ccco1	1	0	0	2	97*	1	111*	15*
O=C1NC(c2ccc(Cl)cc2)Nc2ccccc21 (stereo unspecified)	0	-1	0	0	80*	-1	115*	25*
Cn1cncc1C#Cc1c(C=O)n(C)c2ccccc12	-3	0	1	-2	114*	-1	109*	23*
O=[N+]([O-])c1cccc(-c2cc3ccccc3[nH]2)c1	3	0	-1	2	84*	-1	134*	15*
Cn1ncc(Cl)c1C(=O)Nc1ccc(Cl)cn1	2	1	0	0	143*	-1	129*	29*
Cc1ccc2[nH]c(O)c(N=NC(=O)C(C)n3cnc4ccccc4c3=O)c2c1 (stereo unspecified)	0	1	-1	1	88*	-1	69*	46*
Cc1ccc(C(C)(O)CS(=O)(=O)Cc2ccccc2Cl)cc1 (stereo unspecified)	2	-1	0	0	2	-1	/	/
Clc1cccc(-c2ccc(CNCc3ccccn3)o2)c1	2	0	0	1	121*	-1	87*	24*
O=C(COC(=O)c1cc[n+]([O-])cc1)Nc1cccc(Br)c1	-1	2	1	-1	/	-1	/	/
CCOC(=O)c1ccc(NC(=O)CSc2nnc(-c3cc(-c4ccccc4)n[nH]3)n2N)cc1	3	/	-2	3	/	-2	/	/
C[C@H](CO)N1C[C@H](C)[C@@H](CN(C)C(=O)C2CC2)OCc2cn(nn2)CCCC1=O	2	/	0	1	/	-1	/	/
O=C(NC1CCCCCCC1)C1CCCN(S(=O)(=O)c2cnc[nH]2)C1 (stereo unspecified)	0	0	0	0	0	-1	/	/
Fc1ccccc1CNc1nc(-c2cccnc2)nc2ccccc12	-2	0	0	-3	85*	-1	24	103*
